# Data reported in PubChem BioAssay (NCI).
# Compounds without any hit were thinned out: in the full panel of roughly 79,000, 15% have a hit. A number with no mark means an inactive call. The source made the active and inactive calls. Rule as the data show it: active = growth inhibition above about 70%; inactive = the rest.
# Experiments:
# [1] = NCI Yeast Anticancer Drug Screen. Data for the rad50 strain (AID 155);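 also: 0% = growth of vehicle-only cultures of the same strain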; conditions: S. cerevisiae rad50 strain growth inhibition; at 50.0 µM; active compounds read high
# In short: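 Compounds were tested on a yeast strain with an engineered DNA damage repair alteration; the reported value is growth inhibition normalised to vehicle treatment.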
# [2] = NCI Yeast Anticancer Drug Screen. Data for the mec2-1 strain (AID 157); conditions: S. cerevisiae mec2-1 strain, at 50.0 µM, active compounds read high
# In short: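 mec2-1 yeast strain, carrying an alteration in DNA damage repair or cell cycle control, was exposed to compounds; growth inhibition was measured relative to vehicle-treated controls.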
# [3] = NCI Yeast Anticancer Drug Screen. Data for the sgs1 mgt1 strain (AID 161);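 also: 0% = growth of cultures given vehicle only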; conditions: S. cerevisiae sgs1 mgt1 strain, at 50.0 µM, active compounds read high
# In short: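 Growth of a repair-deficient yeast mutant was monitored after compound treatment and expressed as inhibition relative to vehicle-treated cultures.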
# [4] = NCI Yeast Anticancer Drug Screen. Data for the cln2 rad14 strain (AID 165);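 also: 0% = growth equal to vehicle treated cultures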; conditions: S. cerevisiae cln2 rad14 strain, at 50.0 µM, active compounds read high
# In short: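 Yeast carrying cln2 and rad14 alterations (cell cycle control and DNA damage repair) were exposed to compounds. Growth inhibition was measured against vehicle-treated controls.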
# [5] = NCI Yeast Anticancer Drug Screen. Data for the bub3 strain (AID 167); conditions: S. cerevisiae bub3 mutant strain, at 50.0 µM, active compounds read high
# In short: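 Growth of a checkpoint-deficient yeast mutant is measured after compound exposure. Values represent inhibition relative to vehicle.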
# [6] = NCI Yeast Anticancer Drug Screen. Data for the mlh1 rad18 strain (AID 175); conditions: S. cerevisiae mlh1 rad18 strain growth inhibition; at 50.0 µM; active compounds read high
# In short: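 Growth inhibition of the yeast strain was measured after compound exposure and expressed relative to vehicle-treated controls. The strain carries defined defects in DNA damage repair.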
Structure (SMILES),growth inhibition [1],growth inhibition [2],growth inhibition [3],growth inhibition [4] [%],growth inhibition [5],growth inhibition [6]
C1=CCC(C(Cc2ccccc2)N2CCCCC2)CC1 (centres undefined),15.8%,1%,23.9%,-27.4,11.2%,24.1%
Cc1cc2nc3[nH]c(=O)c4c(n3c2cc1C)CCC4,0%,-6.8%,0.2%,-8.95,8.45%,-15.2%
O=C1NC(=S)S/C1=C\c1c(Cl)cccc1Cl,56.9%,19%,61.1%,16.9,27.9%,60.4%
CC(=O)C1C(=O)C(=O)N(c2ccc([N+](=O)[O-])cc2)C1=O (centres undefined),-26.9%,-37.4%,-10.7%,20.9,-1.9%,-37.5%
COc1ccc(-c2cc(-c3ccccc3)n(C3OCC(OC(C)=O)C(OC(C)=O)C3OC(C)=O)c(=S)c2C#N)cc1 (centres undefined),12.1%,18.9%,-12.7%,4.55,-3.6%,32.4%
N#Cc1cc([N+](=O)[O-])ccc1NC(=O)C(=O)Nn1c(=S)[nH]c2ccccc2c1=O,-2.25%,-2.6%,-34.5%,14.6,10.3%,5.9%
Cc1cc2c(cc1C)[n+](=O)c(C(=O)C/C(=N/OCCCc1ccccc1)C(=O)Nc1cc(Cl)ccc1Cl)c(C)n2[O-],-35.1%,1.8%,-7.2%,19.2,9.1%,-10.3%
Cc1cc(C)c(C#N)c(NN)n1,-5.35%,-2.8%,11.1%,12.2,-0.5%,-1.05%
CCCCCCCCC(=O)c1c(OC)oc(/C=N/NC(N)=S)cc1=O,83.5% (active),77.1% (active),79% (active),9.55,86.2% (active),71.8% (active)
COc1ccc2cc3[n+](cc2c1O)CCc1cc2c(cc1-3)OCO2,6.75%,-22.8%,19%,20.6,22.2%,22.9%
CC(=O)/C=C\C(=O)NNS(=O)(=O)c1ccc(C)cc1,20.6%,12.7%,-1.75%,9.35,34.1%,46.7%
N#C/C(=C\NC(=S)C(N)=S)C(=O)c1ccc2ccccc2c1,40.4%,30.3%,40.5%,33.5,24.3%,50.9%
O=C(O)COc1ccc2ccccc2c1,-15.4%,3.55%,-22.9%,-14.8,4.15%,2.1%
C/C(=N/O)c1ccc[cH-]1.[Fe+2].c1cc[cH-]c1,20.1%,-5.3%,0.45%,-0.8,-8.4%,-11.5%
Cc1ccc(CNC(=O)Nc2cccc(Cl)c2)cc1C,6.05%,15.5%,7.05%,1.3,16.8%,5.35%
Cc1nc2ccccc2n1C(=O)c1c(F)c(F)c(F)c(F)c1F,-35.9%,-17.6%,-28.6%,-18.7,-9.8%,-18.9%
O=C(Oc1c(OC(=O)c2ccccc2)c2ccccc2c2ccccc12)c1ccccc1,3.2%,9.35%,7.85%,-1.7,-1.25%,20.4%
C[N+]1=C2[B-](C(C)(C)C)=[N+](C(C)(C)C)[B-]2(C(C)(C)C)[N+](C)=C2[B-](C(C)(C)C)=[N+](C(C)(C)C)[B-]21C(C)(C)C (centres undefined),2.65%,0%,9.35%,-8.35,-4.1%,-9.85%
CCCCCCCCC(=O)c1ccc(N=Nc2ccc(OCC)cc2)cc1,-6%,12.9%,-5.5%,-8.55,3.15%,-14.8%
N=c1nccnn1O,6.45%,13.2%,-8.2%,10.4,-6.5%,3.95%

Structure (SMILES),growth inhibition [1],growth inhibition [2],growth inhibition [3],growth inhibition [4] [%],growth inhibition [5],growth inhibition [6]
CCOP(=Nc1ccccc1)(OCC)OCC,4.1%,5.85%,-3.9%,-5,1.75%,9.4%
COc1cc2cnc(-c3ccncc3)c(O)c2cc1OC,30.9%,40.6%,37.2%,1.9,36.2%,28.6%
NNC(=O)c1oc2ccccc2c1CN(CCO)CCO,3.75%,-2.4%,3.45%,-2.45,-1.15%,-5.1%
CCOC(=O)Cc1cc(Cl)c2ccc(Cl)cc2n1,32.1%,-2%,23.2%,11.6,36.4%,40.4%
Cc1cc(-n2cnc3c(N(CCO)CCO)ncnc32)ccc1[N+](=O)[O-],10.1%,-8.5%,-3.95%,-1.9,0.5%,-5.8%
O=C(C/C(=N\NC(=O)C[n+]1ccccc1)C(=O)Nc1nc2ccc([N+](=O)[O-])cc2s1)CC(c1ccccc1)c1c(O)c2ccccc2oc1=O (centres undefined),3.65%,-15%,-17.2%,1.6,7.3%,-4.85%
CCC(c1ccc(OC)cc1)C(C(C)=O)c1ccc(OC)cc1 (centres undefined),-5.55%,-13%,-4.1%,-22.9,25.6%,-5.85%
COc1ccc2oc3c(C)cc4c(OC)nnc(OC)c4c3c2c1,-43.8%,-52.9%,-13.4%,-18.1,-5.35%,-12.8%
Nc1nc2sc3ccccc3c(=O)n2n1,-10.7%,-31.9%,11.5%,19.1,-3.2%,-9.85%
CNC(=O)n1cnc(N)n1 (tested in a mixture with another compound),-13.2%,8.2%,16.7%,-25.3,-10.9%,13%
Clc1ccc(N=CNc2ccc(Cl)cc2)cc1,-10.2%,-2.85%,-6.55%,-14.2,43.2%,-2.35%
O=S(=O)(c1ccccc1)N1CCCCN(S(=O)(=O)c2ccccc2)COC1,5.25%,-7.45%,-1.65%,-9.85,-7.45%,-5.35%
COc1ccc2nccc(/C=C/CC3CCN(C(C)=O)CC3)c2c1,31.8%,29.4%,88.2% (active),45.6,31.6%,74.8% (active)
COc1cccc(OC)c1/C=C1\N=C(c2ccccc2)OC1=O,-1.4%,-1.4%,2.55%,-56.9,5.55%,-9.25%
CC1=C(C(=O)NC2CCCCC2)CC(C(=O)NC2CCCCC2)=C(C)N1,-16.6%,-25.6%,-26.2%,-21.1,-17.3%,-61.9%
O=C1CCSSCCC(=O)NCCCN1,1%,-5.3%,-24.4%,15.2,-24.1%,-6.3%
O=C1OC(Oc2ccccc2OC2OC(=O)c3ccccc32)c2ccccc21 (centres undefined),-6.9%,3.7%,0.4%,5.95,-5.05%,9.85%
CCCC(O)CNCC1CCC2CCc3cccc1c32 (centres undefined),-2.9%,5.8%,4.5%,2.05,20.4%,18.9%
CC(=O)CC(=O)C(C)C.[Cu+2],-7.6%,-15.9%,-17.1%,-17.9,-21.5%,-17.4%
